Here are results for 40 sequences from the supplement of paper PMC10681739.
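Note: Full-length recombinant human RUNX1 bound to double-stranded 36-bp genomic probes on a high-density microarray, scored as Alexa488 fluorescence per spot via anti-RUNX1 antibody, median of four replicate spots.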

Sequence of RUNX1 (Q01196 whole entry): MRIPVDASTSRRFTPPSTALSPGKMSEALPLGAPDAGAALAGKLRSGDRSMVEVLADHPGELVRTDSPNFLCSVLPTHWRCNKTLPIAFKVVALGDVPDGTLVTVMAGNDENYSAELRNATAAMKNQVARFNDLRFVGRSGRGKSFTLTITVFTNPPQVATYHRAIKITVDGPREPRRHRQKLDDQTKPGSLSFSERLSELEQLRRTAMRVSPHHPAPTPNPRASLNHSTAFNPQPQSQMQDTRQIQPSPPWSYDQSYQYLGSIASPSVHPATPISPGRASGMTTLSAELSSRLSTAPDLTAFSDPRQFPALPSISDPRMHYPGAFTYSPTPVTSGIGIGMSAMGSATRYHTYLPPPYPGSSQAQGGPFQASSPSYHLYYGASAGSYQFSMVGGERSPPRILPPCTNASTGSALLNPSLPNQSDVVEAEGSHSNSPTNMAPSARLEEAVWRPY

The target of the assay is RUNX1 (UniProt Q01196). In words: RUNX1 binding intensity (PBM fluorescence), RUNX1 alone (arbitrary fluorescence units); higher = stronger binding. Conditions: RUNX1 concentration 2 nM; ETS1 concentration 0 nM. The protocol:
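Cooperative gcPBM on 36-bp genomic probes with neighbouring ETS1 and RUNX1 sites. Recombinant human RUNX1 (2 nM) was incubated alone or with ETS1 (25 nM) and detected with anti-RUNX1 antibody plus Alexa488 secondary. Values are medians over 4 replicate spots; the RUNX1+ETS1 data were normalised to the RUNX1-only data. The probes sit in constant array flanks that are not printed.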
AGGAGTGTCACTTCCTCTTTCCTCACCACAGCCTCC came in with an RUNX1 binding intensity of 1040.

TTCAACAAGGTTTTCCTGTGGTTACCCCATGCTTTG yielded an RUNX1 binding intensity of 1040.

TGATAAAACACAGGATGTGGTAAGGGAGCTGGCCAA gave an RUNX1 binding intensity of 682.

In the case of GCCCGCCCCGGAAGTGCAAACTGTGTGGTCTGGCAG, the RUNX1 binding intensity was 867.

For the sequence CACGGAGCCACTTCCGGCGGCTGTGGGCGCAAAACC, the RUNX1 binding intensity was found to be 752.

In the case of GCCACTTCCGGTCACTCCCCGCTGCGGCCTCGCGCT, the RUNX1 binding intensity came to 1190.

In turn, CAGTCAAGAGGAAATTATAAACCACTGCCTCTTTGA returned an RUNX1 binding intensity of 833.

Regarding TCCAGGCATTTCCCCCATGTTGGCTCACCGCACTAT, the RUNX1 binding intensity amounted to 1260.

With AATGAAGGAGGGGCAGGATGTGGTCTTGGTGAATCA, the RUNX1 binding intensity is 746.

As to GGGCGGAAGTGCGTCACTATGTCCGACCCGCAGTGC, the RUNX1 binding intensity was 706.

CCCCCTGAACATCCGGGGCCTTTTAACCGCCCACGG showed an RUNX1 binding intensity of 937.

Sequence CAAGGTTCCTCCGCTTCCTGCCCGCAGGCCGAACCT registered an RUNX1 binding intensity of 840.

ATCAGTCAACTTCCCCCACTCCCTCCCACAAAGAAA registered an RUNX1 binding intensity of 1400.

Regarding GACAGTTTTCCGGCCTAGTTTGCGGCTGCTCCTGCC, the RUNX1 binding intensity stood at 830.

Sequence CCTTTACGTTTTCCTGTTGCGGGTTCTATCGCTCTG had an RUNX1 binding intensity of 1600.

In turn, AATGATTACCTAACAGGAAAACCACATTGGTCATTT came in with an RUNX1 binding intensity of 1180.

Take TTCAACAGGATATTGCTTTGTTACCACAGGCCCTTT: the RUNX1 binding intensity is 946.

As for GAGCATAGCCTAGCAGGATGTGGTTAAATACATTTG, the RUNX1 binding intensity came out at 747.

As for ATGAACCACTTCCTGTGTGTTCCCACAGAGGTCAGG, the RUNX1 binding intensity was 742.

For GAGGCAGGCGGATGTCAGTGTGGTTAGAGCACAGTG, the RUNX1 binding intensity was determined as 782.

The sequence AGTTGGTTCCTTCCGGTGGGTTTGTGGGCTTGGGGT returned an RUNX1 binding intensity of 763.

The sequence ATCAAACCCCAGGATATGTTGGTTTTGTAGGTTGTC displayed an RUNX1 binding intensity of 874.

For the sequence TTTCCTCGGATTCCCGGATGTGGGTGAGTTCATTTG, the RUNX1 binding intensity is 809.

TCTGTCGTCCCACTTCCTGCTGCGGTTTCCACCTCG showed an RUNX1 binding intensity of 8620.

Regarding CCTCCGGAACGGCGCGGGGGATTGTGGGGTGTAGGG, the RUNX1 binding intensity was 910.

Turning to AGGACACAGACAGGAAACCCGCAGGCTTTGTTTTTT, the RUNX1 binding intensity came to 859.

In the case of GGCGAGGCTGAGAGGAAACCACACTCTCACTGGGGT, the RUNX1 binding intensity amounted to 933.

On to GTGGAAAGGAAATGTGTCATCTGTGGTTTGGTTTTA, for which the RUNX1 binding intensity stood at 1060.

As to AGGTGTACTTTCCGGGTGCAGACCGCGAATGGATCG, the RUNX1 binding intensity worked out at 743.

Regarding CCGGTCCGCTCGCCGGAAATGCGGGCTCTCCTGCCG, the RUNX1 binding intensity was determined as 815.

Regarding AGTTACAGTAAAGGATGTGGTGAAACAGATGTTTAT, the RUNX1 binding intensity is 781.

The sequence CTGCTGGCGTTCCCGGATGTGCGGTGGCGGTGCTAC came in with an RUNX1 binding intensity of 753.

GCGGAGGGAAGCGGAAATACTTGCGGTGGGGGCGAC: the RUNX1 binding intensity is 898.

GCCAGGGCAGGAAGTTGCTAACCGCCCCAGAGCAGG: the RUNX1 binding intensity turned out to be 804.

In turn, GGACGCTTCCGGTGGAAGGGAGCTGTTGCGGGGCTT gave an RUNX1 binding intensity of 716.

As for GGCGCTAGGCTTCCGGATCGCGGTGGGCGGAGTTCA, the RUNX1 binding intensity stood at 678.

GATACCCAGCCAGCGGAAGTGCGGTTAACTGCCCGA came in with an RUNX1 binding intensity of 4990.

Consider CAGAGGAAGCCCACCCCATAAAAGAACCACAGATAA, for which the RUNX1 binding intensity was 1010.

TGCCTCACCTCACATCCGTTTGTGGCTGCCGAGTGC yielded an RUNX1 binding intensity of 950.

GCAGAAGAGGAAATGGTTTGCCTGTGCGGTGGGGGA yielded an RUNX1 binding intensity of 821.
